# “And” between values parts separate entries of the source, which are not always exact repeats. Equal entries are not always repeated. About 83,000 compounds went through this panel and 20% of them were active in at least one assay; those are over-represented in the sample as a whole.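 Interpretation: 100, growth as untreated; towards 0, rising growth inhibition; 0, no net growth; 0 to -100, cell death. Compounds scoring below 10 were considered active.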 The source made the active and inactive calls.
# Columns and labels:
# Test in all cases: NCI-60 one-dose screen, 48 h (100 = growth as untreated, 0 = no growth, -100 = all killed)
# Settings in all cases: 10 µM unless noted
# [1] = system: T-47D breast
# [2] = system: BT-549 breast
# [3] = system: MDA-MB-435 melanoma
# [4] = system: SW-620 colon
# [5] = system: MCF7 breast
# [6] = system: HCT-116 colon
# [7] = system: HCC-2998 colon
# [8] = system: KM12 colon
SMILES,growth [1],growth [2],growth [3],growth [4],growth [5],growth [6],growth [7],growth [8]
CC(=O)C[n+]1ccccc1Sc1ccc(Cl)cc1,84.8% (inactive),30% (inactive),78% (inactive),91.6% (inactive),65% (inactive),81.5% (inactive),128% (inactive),79.2% (inactive)
Cc1c(Cl)c(C)c(Cc2c(C)c(Cl)c(C)c(Cl)c2O)c(O)c1Cl,1.53% (active),22.6% (inactive),7.62% (active),17.1% (inactive),1.6% (active),3.19% (active),25.7% (inactive),15.7% (inactive)
O=C1c2cccnc2-c2ncccc21,98.9% [100 µM] (inactive),104% [100 µM] (inactive),103% [100 µM] (inactive),109% [100 µM] (inactive),109% [100 µM] (inactive),107% [100 µM] (inactive),112% [100 µM] (inactive),103% [100 µM] (inactive)
COc1cc(Cl)ccc1C,94.9% (inactive),102% (inactive),102% (inactive),52.8% (inactive),56.8% (inactive),59% (inactive),105% (inactive),92.8% (inactive)
Cc1cc(O)c(C(C)C)cc1N=O,82.5% (inactive) and 90.9% (inactive),114% (inactive) and 95.9% (inactive),99.5% (inactive) and 117% (inactive),123% (inactive) and 104% (inactive),90.8% (inactive) and 94.9% (inactive),94.4% (inactive) and 93.8% (inactive),98.1% (inactive) and 102% (inactive),109% (inactive) and 110% (inactive)
O=C(O)Cc1cc(=O)[nH]n(-c2ccccc2)c1=O,98.2% (inactive),103% (inactive),108% (inactive),108% (inactive),98.9% (inactive),101% (inactive),106% (inactive),107% (inactive)
CC(C)(C)OC(=O)c1ccc(NCc2cc(O)ccc2O)cc1,-67.5% (active),-17.6% (active),20% (inactive),18.9% (inactive),29.5% (inactive),36.2% (inactive),113% (inactive),8.14% (active)
CC(C)(C)OC(=O)CC1(O)CCCCC1,99.8% (inactive),110% (inactive),102% (inactive),103% (inactive),101% (inactive),102% (inactive),106% (inactive),107% (inactive)
Oc1ccc(O)c(-c2ccccc2)c1,47.1% (inactive),55.3% (inactive),81.8% (inactive),78.7% (inactive),39.5% (inactive),47.1% (inactive),65.6% (inactive),40.8% (inactive)
CCC(C)NC(=O)c1ccccc1C (stereo not given),94.3% (inactive),99.4% (inactive),103% (inactive),92.4% (inactive),90.7% (inactive),98.3% (inactive),96.7% (inactive),101% (inactive)
CCC(=O)Oc1ccc(OCc2ccccc2)cc1,113% (inactive) and 89.5% (inactive),73.4% (inactive),96.9% (inactive) and 82.1% (inactive),90.2% (inactive) and 79.7% (inactive),91.4% (inactive) and 88.5% (inactive),99.7% (inactive) and 102% (inactive),84.4% (inactive) and 87.7% (inactive),86.5% (inactive) and 89.6% (inactive)
Nc1c(S(=O)(=O)O)cc(Br)c2c1C(=O)c1ccccc1C2=O,90% (inactive) and 96.7% (inactive),110% (inactive),105% (inactive) and 115% (inactive),109% (inactive) and 111% (inactive),96.8% (inactive) and 93.8% (inactive),109% (inactive),108% (inactive) and 109% (inactive),104% (inactive) and 108% (inactive)
O=c1[nH]nnc2cc(Cl)ccc12,106% (inactive) and 98.4% (inactive),110% (inactive),104% (inactive) and 102% (inactive),95.3% (inactive) and 99.8% (inactive),114% (inactive) and 94.5% (inactive),104% (inactive) and 103% (inactive),109% (inactive) and 98.7% (inactive),101% (inactive) and 102% (inactive)
CCN(CC)C(=S)SCCO,101% (inactive),144% (inactive),111% (inactive),106% (inactive),104% (inactive),107% (inactive),94.1% (inactive),105% (inactive)
NCCSSC/C=C\CSSCCN,86.4% (inactive),100% (inactive),105% (inactive),102% (inactive),97.2% (inactive),94.3% (inactive),112% (inactive),102% (inactive)
N#Cc1c[nH]n2ccnc12,92.3% (inactive),98.3% (inactive),114% (inactive),119% (inactive),102% (inactive),95.2% (inactive),113% (inactive),109% (inactive)
COc1ccc(CCN=Cc2ccc(Cl)cc2)cc1OC,97% (inactive),107% (inactive),113% (inactive),102% (inactive),96.1% (inactive),104% (inactive),105% (inactive),102% (inactive)
O=C(O)C1CSCN1 (stereo not given),107% (inactive) and 97.9% (inactive),99% (inactive),95.5% (inactive) and 104% (inactive),115% (inactive) and 113% (inactive),95.4% (inactive),108% (inactive) and 94.4% (inactive),133% (inactive) and -20.6% (active),117% (inactive) and 110% (inactive)
O=[N+]([O-])c1ccc(NC2CCCCC2)nc1,102% (inactive),114% (inactive) and 106% (inactive),102% (inactive) and 112% (inactive),103% (inactive) and 109% (inactive),110% (inactive) and 102% (inactive),108% (inactive) and 101% (inactive),105% (inactive) and 96.3% (inactive),111% (inactive) and 103% (inactive)
O=[N+]([O-])c1cccc2ccc(N/N=C/c3ccccc3O)nc12,38.1% (inactive) and 78% (inactive),68.6% (inactive) and 103% (inactive),101% (inactive) and 106% (inactive),21.7% (inactive) and 96.4% (inactive),42.5% (inactive) and 61.7% (inactive),20.8% (inactive) and 67.8% (inactive),110% (inactive),86.8% (inactive) and 84.3% (inactive)
CCCCNC(=O)c1ccccc1C,96.9% (inactive),94.1% (inactive),97.9% (inactive),104% (inactive),89.8% (inactive),90.2% (inactive),88.3% (inactive),101% (inactive)
O=[N+]([O-])c1ccc(N/N=C/C2CCCCCC2)c([N+](=O)[O-])c1,84% (inactive),91% (inactive),87.6% (inactive),79% (inactive),94.8% (inactive),103% (inactive),106% (inactive),71.6% (inactive)
CS(=O)(=O)OCC1NC(=O)C(COS(C)(=O)=O)NC1=O (stereo not given),104% (inactive) and 105% (inactive),78.1% (inactive) and 30.1% (inactive),107% (inactive) and 90.7% (inactive),106% (inactive) and 104% (inactive),93% (inactive) and 85% (inactive),93.7% (inactive) and 93.8% (inactive),89.7% (inactive) and 103% (inactive),104% (inactive) and 83.9% (inactive)
COc1ccc(CCNC(=S)NN)cc1OC,98.8% (inactive),118% (inactive),111% (inactive),99% (inactive),93.9% (inactive),84.2% (inactive),88.8% (inactive),94.2% (inactive)
Cn1c(-c2ccccc2)cc(=O)cc1-c1ccccc1,97.1% (inactive),86.8% (inactive),116% (inactive),51.7% (inactive),53.3% (inactive),61.6% (inactive),127% (inactive),98.5% (inactive)

# Reference: PubChem BioAssay (NCI)
